Measurements reported in PubChem BioAssay (Tox21).
Inconclusive results are not listed. Calls of active or inactive are those of the source. Calls come from the whole dose curve; as a rule, active = well fitted curve in the direction sought with a large enough effect in the repeat runs; inconclusive = weak or mixed curves; inactive = no such curve, though single readings can be large; an effect the other way counts as inactive or inconclusive.

Tests used:
[1] = qHTS RealTime-Glo MT Cell Viability Assay in HepG2 cells - 24 hour (AID 1224867); note: nearly all actives have a fitted effect of over 50% in size
Method in brief: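 HepG2 suspension premixed with RealTime-Glo reagents is plated at 600 cells per well and left 5 h at 37 C/5% CO2. Compounds in DMSO then go in, and bioluminescence reflecting viable cell number is recorded over 40 h.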

[2] = qHTS RealTime-Glo MT Cell Viability Assay in HEK293 cells - 32 hour (AID 1224868); note: top concentration of the series differs between compounds; nearly all actives have a fitted effect of over 50% in size
Method in brief: (§1)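 Reads taken at 0, 8, 16, 24, 32 and 40 h from the same wells. HEK293 cells (600/well) carried RealTime-Glo reagents from seeding, with compound added after a 5 h settle at 37 C.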

[3] = A CellTox Green Cytotoxicity Assay to monitor cytotoxicity in HEK293 cells - 0 hour (AID 1224869); note: nearly all actives have a fitted effect of over 50% in size
Method in brief: (§2)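 Dead-cell fluorescence measured kinetically: asymmetric cyanine dye, HEK293, 600 cells/well, 5 h settle, 23 nL cpd/DMSO, 37 C, reads 0–40 h every 8 h.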

[4] = qHTS RealTime-Glo MT Cell Viability Assay in HepG2 cells - 40 hour (AID 1224870); note: nearly all actives have a fitted effect of over 50% in size
Method in brief: (§3)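 HepG2 cells mixed with RealTime-Glo MT reagents (NanoLuc plus cell-permeant prosubstrate) were seeded at 600 cells/well, incubated 5 h at 37 C/5% CO2, then pinned with compounds in DMSO; nonlytic luminescence tracked viability during 40 h treatment.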

[5] = A CellTox Green Cytotoxicity Assay to monitor cytotoxicity in HEK293 cells - 40 hour (AID 1224871); note: nearly all actives have a fitted effect of over 45% in size
Method in brief: as §2

[6] = qHTS RealTime-Glo MT Cell Viability Assay in HEK293 cells - 16 hour (AID 1224872)
Method in brief: as §1

[7] = qHTS RealTime-Glo MT Cell Viability Assay in HepG2 cells - 8 hour (AID 1224873); note: nearly all actives have a fitted effect of over 55% in size
Method in brief: as §3

[8] = A CellTox Green Cytotoxicity Assay to monitor cytotoxicity in HEK293 cells - 24 hour (AID 1224875); note: series mostly up to about 77 µM; nearly all actives have a fitted effect of over 45% in size
Method in brief: as §2

[9] = A CellTox Green Cytotoxicity Assay to monitor cytotoxicity in HepG2 cells - 16 hour (AID 1224876); note: nearly all actives have a fitted effect of over 45% in size
Method in brief: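 First, HepG2 cells (600/well) mixed with reagent were plated; second, after 5 h at 37 C they received compounds via pintool; third, fluorescence was measured at 0 h through 40 h at 8 h intervals.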

[10] = qHTS RealTime-Glo MT Cell Viability Assay in HEK293 cells - 40 hour (AID 1224874); settings: RealTime-Glo luminescence, hits give low values; note: nearly all actives have a fitted effect of over 50% in size
Method in brief: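 600 HEK293 cells per well, dispensed already mixed with RealTime-Glo MT reagents. Compound dosing came 5 h later. The same wells were read for luminescence at 0, 8, 16, 24, 32 and 40 h of exposure at 37 C.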
% is set by controls: 0 for no effect and ±100 for the full control effect.

Cc1ccc(NC(N)=O)cc1
inactive: outcome [1] | outcome [2] | outcome [3] | outcome [4] | Potency [5] | outcome [6] | outcome [7] | Potency [8] | Potency [9]

CC(C)=CCC/C(C)=C\C#N
inactive: outcome [1] | outcome [2] | outcome [3] | outcome [4] | Potency [5] | outcome [6] | outcome [7] | max response [10] 15.8% | Potency [8] | Potency [9]

CCCCCCCCCCCCCCCC(=O)OC
inactive: activity change, negative = cytotoxicity [1] -0.801% [at 15.8 µM] | activity change, negative = cytotoxic [2] -0.272% [at 15.8 µM] | cytotoxicity [3] -0.154% [at 15.8 µM] | activity change, negative = cytotoxic [4] 16.9% [at 15.8 µM] | cytotoxicity increase [5] -6.02% [at 15.8 µM] | activity change, negative = cytotoxicity [6] -4.38% [at 15.8 µM] | viability change, negative = cytotoxic [7] -11% [at 15.8 µM] | max response [10] -0.62% | activity change [8] -1.12% [at 15.8 µM, hits give high values] | cytotoxicity increase [9] -17.1% [at 15.8 µM]

CC1=C(O)C(=O)CO1
inactive: outcome [1] | outcome [2] | outcome [3] | outcome [4] | Potency [5] | outcome [6] | outcome [7] | max response [10] 0.017% | Potency [8] | Potency [9]

C[Si](C)(C)O[Si](O)(O)O
inactive: outcome [1] | outcome [2] | outcome [3] | outcome [4] | Potency [5] | outcome [6] | outcome [7] | max response [10] 0.476% | Potency [8] | Potency [9]

CCOCCOCCOC(C)=O
inactive: outcome [1] | outcome [2] | outcome [3] | outcome [4] | Potency [5] | outcome [6] | outcome [7] | max response [10] 7.47% | Potency [8] | Potency [9]

CC(=O)/C=C/C=C1/C2CCC(C2)C1(C)C (stereo unspecified)
inactive: outcome [1] | outcome [2] | outcome [3] | outcome [4] | Potency [5] | outcome [6] | outcome [7] | max response [10] -0.661% | Potency [8] | Potency [9]

Cc1ccc(Br)cc1
inactive: outcome [1] | outcome [2] | outcome [3] | outcome [4] | Potency [5] | outcome [6] | outcome [7] | max response [10] 0.938% | Potency [8] | Potency [9]

COC(=O)C(c1ccccc1Cl)N1CCc2sccc2C1 (stereo unspecified)
inactive: outcome [1] | outcome [2] | outcome [3] | outcome [4] | Potency [5] | outcome [6] | outcome [7] | max response [10] -3.35% | Potency [8] | Potency [9]

COc1ccccc1N1CCN(CC(O)COc2cc(OC)c(OC)c(OC)c2)CC1 (stereo unspecified)
inactive: outcome [1] | outcome [2] | outcome [3] | outcome [4] | Potency [5] | outcome [6] | outcome [7] | max response [10] 4.13% | Potency [8] | Potency [9]

c1coc(Cn2cccc2)c1
inactive: outcome [1] | outcome [2] | outcome [3] | outcome [4] | Potency [5] | outcome [6] | outcome [7] | Potency [8] | Potency [9]

CC(C)OCCO
inactive: outcome [1] | outcome [2] | outcome [3] | outcome [4] | Potency [5] | outcome [6] | outcome [7] | max response [10] 4.69% | Potency [8] | Potency [9]

CCCCN(CCCC)CCCCCCN(CCCC)CCCC
inactive: outcome [1] | outcome [2] | outcome [3] | outcome [4] | Potency [5] | outcome [6] | outcome [7] | max response [10] -10.4% | Potency [8] | Potency [9]

CCCCC(CC)COC(=O)CC#N (stereo unspecified)
inactive: outcome [1] | outcome [2] | outcome [3] | outcome [4] | Potency [5] | outcome [6] | outcome [7] | max response [10] 0.0288% | Potency [8] | Potency [9]

C=CC(=O)OCC[N+](C)(C)C
inactive: outcome [1] | outcome [2] | outcome [3] | outcome [4] | Potency [5] | outcome [6] | outcome [7] | max response [10] 10.3% | Potency [8] | Potency [9]

N=C(N)N1CCc2ccccc2C1
inactive: activity change, negative = cytotoxicity [1] -0.623% [at 6.97 µM] | activity change, negative = cytotoxic [2] 0.854% [at 6.97 µM] | cytotoxicity [3] -7.02% [at 6.97 µM] | activity change, negative = cytotoxic [4] 0.674% [at 6.97 µM] | cytotoxicity increase [5] -5.28% [at 6.97 µM] | activity change, negative = cytotoxicity [6] 1.8% [at 6.97 µM] | viability change, negative = cytotoxic [7] 0.945% [at 6.97 µM] | activity change [8] -12.7% [at 6.97 µM, hits give high values]

CCCc1ncc(C(=O)O)s1
inactive: outcome [1] | outcome [2] | outcome [3] | outcome [4] | Potency [5] | outcome [6] | outcome [7] | max response [10] 0.25% | Potency [8] | Potency [9]

C/C=C(\C)C=O
inactive: outcome [1] | outcome [2] | outcome [3] | outcome [4] | Potency [5] | outcome [6] | outcome [7] | max response [10] 8.23% | Potency [8] | Potency [9]
